Source: PubChem BioAssay (several laboratories)
This is a sample that favours compounds with a hit; in the whole collection about 3% have one here.
LGR2 antag – inhibitors of bursicon-induced Drosophila LGR2 receptor cAMP signaling. hit rate 0.35% among 380,000. inhibition, % at 9.99 µM. HEK293 LGR2, CRE-luciferase, bursicon-stimulated, 4 h;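 active = drop in luminescence signal, shown as inhibition above about 50% in the replicate tests, limit read from the data, passing the limit was not always enough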;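 also: agonist challenge used bursicon conditioned medium at about half maximal strength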
MITF act – increases MITF-driven TRPM1 promoter luciferase signal | SK-MEL-5 TRPM1-promoter luciferase, 24 h; % of positive control, neutral wells = 0 | activation, % at 12.5 µM | hit rate 0.75% among 300,000 | AID 588334;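 active = mean activation of at least 80% with every replicate also reaching 80%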;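 also: 0% = neutral control wells and 100% = parthenolide positive control wells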
TROY NFkB inh – blocks TROY-dependent signaling in reporter cells; AID 1347056; hit rate 0.98% among 360,000; inhibition, % at 10 µM; Q293 LMP1-TROYcd NF-kB luciferase reporter, 4 h;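 active = compounds whose plate-normalised and pattern-corrected inhibition of the luciferase reporter signal at the single screening dose is 50% or more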
LMP1 NFkB inh – inhibitors of Epstein-Barr LMP1-induced NF-kappaB reporter; inhibition, % at 12.5 µM; LMP1-induced NF-kappaB luciferase reporter cells, luminescence; hit rate 0.69% among 350,000; AID 504558; in the data active = inhibition above about 41%;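 also: 0% = neutral control wells and 100% = reference inhibitor control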
TWEAK Fn14 block – TWEAK-Fn14 signaling inhibition | AID 1159606 | inhibition, % at 10 µM | TWEAK-stimulated Fn14 reporter cells, luciferase luminescence, 8 h | hit rate 2% among 360,000; in the data active = inhibition above about 50%
TRPM1 prom inh – inhibitors of MITF-driven TRPM1 promoter in melanoma cells; SK-MEL-5 TRPM1 promoter luciferase, 24 h; inhibition, % at 12.5 µM; hit rate 0.83% among 330,000;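 active = mean inhibition across replicates of 60% or more, whatever share of single replicates reaches that level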
Starred values were filed as active, the others as inactive; . = no result shown.

SMILES | LGR2 antag | MITF act | TROY NFkB inh | LMP1 NFkB inh | TWEAK Fn14 block | TRPM1 prom inh
O=C(CN1CCN(C(=O)c2ccco2)CC1)Nc1ccc2c(c1)OCCO2 | . | 7 | 53* | 13 | 64* | -8
C[C@H](CO)N1C[C@H](C)[C@@H](CN(C)C(=O)c2ccc(F)cc2)OCc2ccccc2-c2ccccc2C1=O | 4 | . | . | . | . | .
C[C@H]1CN([C@@H](C)CO)C(=O)c2cc(-c3ccncc3)cnc2O[C@@H]1CN(C)C(=O)C1CCC1 | -7 | . | . | . | . | .
CC(C)(C)C1C/C(=C/c2ccccn2)C(=O)/C(=C/c2ccccn2)C1 (stereo unspecified) | . | -101 | 1 | 86* | -30 | 102*
O=C(c1ccccc1)N1CCN(c2ccc([N+](=O)[O-])c(NCc3cccnc3)c2)CC1 | -5 | 3 | 14 | 1 | 12 | -3
CCN(CC)c1ccc(/C=N/N2CCOCC2)c(O)c1 | -48 | 109* | -1 | -16 | -28 | -113
C[C@@H]1CCCCO[C@H](CN(C)C)[C@@H](C)CN([C@@H](C)CO)C(=O)c2cc(NC(=O)Cc3ccccc3)ccc2O1 | 4 | . | . | . | . | .
O=C1OC(Nc2nc3ccccc3s2)c2ccccc21 (stereo unspecified) | . | . | -10 | 6 | -7 | -16
C[C@@H]1CN([C@H](C)CO)C(=O)c2cc(NC(=O)Cc3cn(C)c4ccccc34)ccc2O[C@@H]1CN(C)Cc1ccc(-c2ccccc2)cc1 | 6 | . | . | . | . | .
Cc1ccc2nc(-c3ccc(N4C(=N)SC5CS(=O)(=O)CC54)cc3)sc2c1 (stereo unspecified) | -28 | 104* | -14 | -18 | 7 | -97
C[C@@H]1CN([C@H](C)CO)C(=O)c2cccc(NC(=O)c3nc4ccccc4s3)c2O[C@H]1CN(C)C(=O)Nc1ccccc1 | -5 | . | . | . | . | .
CO[C@@H]1CN(C)C(=O)c2cc(NC(=O)c3ccccc3F)ccc2OC[C@@H](C)N(C(=O)c2ccccc2F)C[C@@H]1C | 10 | . | . | . | . | .
COC(=O)c1c(NC(=O)COc2ccc(Cl)cc2)sc2c1CC(C)(C)NC2(C)C | 27 | -81 | 19 | -128 | -166 | 82*
Cc1cc(C)c(C)c(S(=O)(=O)N2CCN(C(=O)c3cc(=O)[nH]c4ccccc34)CC2)c1C | . | -5 | 7 | 16 | 54* | 8
Cc1ccc(S(=O)(=O)N2CCC(C(=O)N3CCN(c4ccccn4)CC3)CC2)cc1 | -3 | -1 | -3 | 0 | 76* | 3
Cc1ccc(C(=O)Nc2ccc3c(c2)OCCO3)c(C)c1 | 93* | -63 | 59* | 58* | 85* | 66*
CC(CCN1CCOCC1)c1ccccc1 (stereo unspecified) | 12 | 21 | 5 | 12 | 60* | -20
COc1ccc(NC(=O)Nc2ccc3c(c2)[C@@H]2C[C@H](CC(=O)N4CCN(C)CC4)O[C@@H](CO)[C@@H]2O3)cc1 | 3 | . | . | . | . | .
O=C1Cc2c([nH]c3ccc(Br)cc23)-c2ccccc2N1 | -76 | . | 4 | -196 | 79* | -13
COc1cccc(S(=O)(=O)Nc2ccc(C(=O)Nc3ccncc3)cc2)c1 | 3 | -9 | -1 | 12 | 19 | 14
O=C(COC(=O)C1(c2ccc(Cl)cc2)CCCC1)NCc1ccco1 | -19 | -19 | -16 | -3 | -17 | 14
COCC(C)n1c(C)cc(C(=O)COC(=O)c2c(NC(C)=O)sc(C)c2C)c1C (stereo unspecified) | . | 5 | 65* | 14 | 15 | 1
O=[N+]([O-])c1ccc2ncnc(N3CCN(Cc4ccc5c(c4)OCO5)CC3)c2c1 | 28 | . | 46 | 42* | 78* | 5
COc1ccc(S(=O)(=O)N(C)C[C@@H]2Oc3ccc(NS(=O)(=O)c4ccc(C)cc4)cc3C(=O)N([C@H](C)CO)C[C@H]2C)cc1 | -1 | . | . | . | . | .
CC(=O)NC(c1ccccc1)c1cc([N+](=O)[O-])c2cccnc2c1O (stereo unspecified) | 21 | -14 | 19 | 2 | 36 | 14
SMILES | LGR2 antag | MITF act | TROY NFkB inh | LMP1 NFkB inh | TWEAK Fn14 block | TRPM1 prom inh
O=C(/C=C/c1ccccc1)NC(NC(=S)Nc1ccc(Cl)cc1)C(Cl)(Cl)Cl (stereo unspecified) | . | -54 | 42 | 38 | 67* | 55
CC(C)COc1ccc(C(=O)N(Cc2ccco2)C2CCS(=O)(=O)C2)cc1 (stereo unspecified) | . | 6 | . | 2 | 73* | -7
O=C(CC1C[C@H](C(=O)N2CCCCC2)[C@@]2(CCc3ccccc3)c3[nH]c4ccccc4c3CCN2C1=O)NCCc1ccccn1 (stereo partly specified) | -17 | -14 | 7 | 69* | 19 | 19
Oc1ccc(/C=N/Nc2ccc(C(F)(F)F)cn2)c(O)c1 | -18 | -1 | -30 | 8 | 20 | 4
COc1ccc(-c2c(C)nn(-c3ccccc3)c2N)cc1OC | -7 | 2 | -12 | 2 | 11 | -6
Nc1ccc2nc(-c3ccccc3)sc2c1 | . | . | 22 | 34 | 90* | 36
Oc1ccc(Cl)cc1C1=NNC(c2ccc(Cl)cc2)C1 (stereo unspecified) | -34 | 5 | -46 | -8 | -7 | -4
c1ccc(-c2ccc(-c3nc(-c4ccccn4)no3)cc2)cc1 | 102* | -99 | 89* | 83* | 106* | .
Cc1cc(NC2CCCC2)n2nc(C)c(-c3ccccc3)c2n1 | -40 | 100* | -31 | -23 | -31 | -91
COc1ccccc1-c1ccc([C@@H]2[C@@H](C#N)N(C(=O)NC(C)C)[C@@H]2CO)cc1 | -2 | . | . | . | . | .
CO[C@@H]1CC[C@@H]2CCOc3c(C#N)cccc3C(=O)N(C)[C@@H](C)C(=O)N(C)C[C@@H]1O2 | -15 | . | . | . | . | .
c1ccc(-c2nn(-c3ccccc3)[n+](-c3ccccc3)n2)cc1 | 10 | -58 | 7 | 0 | 32 | 62*
O=C(CCl)N1CCN(S(=O)(=O)c2ccc3c(c2)CCC3)CC1 | 22 | -66 | 9 | -6 | 11 | 66*
Cc1ccccc1CN1C(=O)[C@@H]2Cc3c([nH]c4ccccc34)C(C)(C)N2C1=O | 5 | 11 | 21 | -2 | 42 | -8
O=C(CCc1ccccc1)NC(=S)Nc1cccc(C(=O)O)c1 | -2 | 2 | -79 | -5 | -1 | -2
Cc1ccc(NC(=S)NCCc2ccccc2)nc1 | -62 | 84* | -47 | -40 | -27 | -84
Cc1ccc(S(=O)(=O)N2C(c3ccc(Cl)c(Cl)c3)CC=C(C(=O)O)C2c2ccc(Cl)cc2)cc1 (stereo unspecified) | 10 | . | . | . | . | .
Cc1ccc(-n2c3c(cc(C(=O)NCC(=O)c4ccccc4)c2=O)C(=O)CCC3)cc1 | 22 | -1 | 15 | 2 | 93* | 2
[O-][n+]1c2c(c3c4non(O)c4ccc31)CCCC2 | 10 | -7 | 51* | -3 | 0 | 5
Cc1ccc(N/C=C/C(=O)c2ccco2)c(O)c1 | -55 | 53 | -35 | -35 | 95* | -44
CCOc1ccc2c(ccc(/C=C/c3cc(C)c4cccnc4c3O)[n+]2C)c1 | . | -76 | 4 | 0 | 5 | 75*
CCCC(=O)N1CC2(CN[C@H](CO)c3c2c2ccc(OC)cc2n3C)C1 | 7 | . | . | . | . | .
O=C(C1CCOCC1)N1CC(=O)N2[C@H](CO)[C@H](c3ccc(C#CC4CCCC4)cc3)[C@@H]2C1 | 7 | . | . | . | . | .
